Compound activity as filed in PubChem BioAssay.
Glioma ERSR ind: qHTS for Inducers of the Endoplasmic Reticulum Stress Response (ERSR) in Human Glioma: qHTS. U87-MG GRP78 promoter luciferase reporter, 16 h. Potency, µM, most hits filed as activators. 420,000 compounds, 0.02% hits; note: series mostly up to about 76 µM; nearly all actives have a fitted effect of over 35% in size
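Stably transfected U87-MG human glioma cells carrying a GRP78-based luminescent sensor were seeded at 1000 cells/well, pin-dosed with compounds and incubated 16 h. Luciferase reagent was then added, and end-point luminescence was read after 10 min at room temperature.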
GLP-1R inv ag: qHTS of GLP-1 Receptor Inverse Agonists (Inhibition Mode). Glucagon-like peptide 1 receptor (Homo sapiens), P43220. HEK293 GLP-1R CRE-luciferase, luminescence, 24 h; GLP-1R form is constitutively active. Potency, µM (titrated, usually from 38.3 µM), actives largely listed as inhibitors. 410,000 compounds, 1.6% hits. AID 624417, 2012; note: nearly all actives have a fitted effect of over 55% in size
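HEK293 cells stably co-expressing constitutively active GLP-1R and a cAMP-responsive luciferase reporter were seeded in DMEM with 10% Nu serum, given compounds after 12 h, and incubated 24 h at 37 deg C. Luminescence was then read.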
ALOX12 inh: Primary qHTS assay for inhibitors of human arachidonate 12S-lipoxygenase (ALOX12): Round 2; Polyunsaturated fatty acid lipoxygenase ALOX12 (Homo sapiens), P18054; purified 12hLO, xylenol orange hydroperoxide absorbance; Potency, µM (highest dose often 108 µM), usual class: inhibitors; 580,000 compounds, 1.1% hits; AID 1671190, 2021
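Purified human 12hLO (150 nM final) in 25 mM Hepes, 0.01% Triton X-100, pH 7.0 was preincubated 15 min at room temperature with compound. Then 40 uM arachidonic acid was added, 30 min. Hydroperoxide was read by Fe-XO absorbance ratio 573/405 nm.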
GLP1R ag: qHTS of GLP-1 Receptor Agonists; Glucagon-like peptide 1 receptor (Homo sapiens), P43220; 380,000 compounds, 0.007% hits; Potency, µM (doses to about 45.6 µM), actives largely listed as activators; HEK293 GLP-1R CRE-luciferase, luminescence, 4-6 h; cells express a hypersensitive GLP-1R form; AID 624172, 2012
PTHR1 agonist: qHTS for PTHR1 Agonists: Primary Screen; Parathyroid hormone/parathyroid hormone-related peptide receptor (Homo sapiens), Q03431; HEK293 GP2 PTHR1 cells, GloSensor cAMP luminescence, 1 h; Potency, µM (highest dose often 115 µM), usual class: activators; 410,000 compounds, 0.075% hits; AID 743266, 2014; note: nearly all actives have a fitted effect of over 55% in size
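HEK-293-derived GP2 cells expressing PTHR1 and a GloSensor cAMP reporter, 3,000/well, plated overnight, given luciferin plus IBMX (each 0.5 mM as added) for 1 h at 37 °C, then compound for 1 h at 37 °C. Luminescence was read after 15 min at room temperature.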
GLS inh: qHTS for Inhibitors of Glutaminase (GLS) | GLS enzymatic activity, qHTS titration | 410,000 compounds, 0.21% hits | Glutaminase kidney isoform, mitochondrial (Homo sapiens), O94925 | Potency, µM (highest dose often 45.5 µM), actives largely listed as inhibitors
Target sequence (O94925 whole entry, looked up, canonical isoform): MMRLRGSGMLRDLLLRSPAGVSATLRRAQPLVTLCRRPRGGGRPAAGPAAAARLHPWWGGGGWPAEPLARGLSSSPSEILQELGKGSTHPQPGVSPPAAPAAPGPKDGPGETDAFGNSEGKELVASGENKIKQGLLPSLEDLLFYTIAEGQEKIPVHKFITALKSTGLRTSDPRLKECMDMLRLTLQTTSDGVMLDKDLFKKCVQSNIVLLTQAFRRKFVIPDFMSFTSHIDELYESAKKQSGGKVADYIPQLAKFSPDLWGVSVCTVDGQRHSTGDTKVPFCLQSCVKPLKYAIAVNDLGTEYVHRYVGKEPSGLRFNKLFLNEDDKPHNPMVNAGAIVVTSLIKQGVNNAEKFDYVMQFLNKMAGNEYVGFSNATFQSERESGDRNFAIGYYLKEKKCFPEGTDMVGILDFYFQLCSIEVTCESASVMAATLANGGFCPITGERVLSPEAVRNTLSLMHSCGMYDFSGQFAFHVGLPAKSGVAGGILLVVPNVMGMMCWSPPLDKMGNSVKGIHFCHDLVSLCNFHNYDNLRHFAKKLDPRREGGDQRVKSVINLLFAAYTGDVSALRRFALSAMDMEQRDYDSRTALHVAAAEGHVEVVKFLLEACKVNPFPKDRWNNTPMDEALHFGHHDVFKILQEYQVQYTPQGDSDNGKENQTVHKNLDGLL
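Compounds were pin-transferred onto hKGA, after which L-glutamine (1 mM solution) and a detection mix of glutamate oxidase, HRP and Amplex Red were added. Initial and 30 min RT fluorescence reads were collected.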
Hits are given with their value; 0 = inactive; ? = inconclusive; - = not tested or not shown. This is a sample that favours compounds with a hit; in the whole collection about 2.3% have one here. Calls come from the whole dose curve; as a rule, active = well fitted curve in the direction sought with a large enough effect; inconclusive = small, poorly fitted or top-dose-only effect, or another doubt; inactive = no such curve, though single readings can be large; an effect the other way counts as inactive or inconclusive.

SMILES	Glioma ERSR ind	GLP-1R inv ag	ALOX12 inh	GLP1R ag	PTHR1 agonist	GLS inh
CN(/C=C/C(=O)/C=C/N(C)c1ccccc1)c1ccccc1	-	-	16µM	-	-	-
CC(C)c1ccc(C(C(=O)NC2CCCC2)N(C(=O)c2cnccn2)c2cccs2)cc1 (stereo unspecified)	-	-	0	-	-	-
CCC1=Nc2cc(C(=O)NC(C)c3ccccc3)ccc2Sc2ccc(Cl)cc21 (stereo unspecified)	0	?	?	0	0	0
Cn1cc(CNCc2cn(C)nc2-c2ccc(C3CCCCC3)cc2)cn1	0	7.94µM	0	0	0	0
COC(=O)c1noc(-c2ccc(Cl)cc2)n1	-	-	0	-	-	-
COc1ccccc1CNC(=O)Cc1c(C)c2ccc(O)cc2oc1=O	-	-	0	-	-	-
COc1ccc(C(=O)Oc2cccc3c(OC)ccc(C=O)c23)cc1OC	-	-	0	-	-	-
Cc1ccc(CN2C(=O)CSC2c2ccc(F)cc2)cc1 (stereo unspecified)	0	?	0	0	0	0
CN(CC(=O)NC1CCCCNC1=O)Cc1ccc(Br)cc1 (stereo unspecified)	-	-	0	-	-	-
CCCC1=Nc2cc(C(=O)NC(C)c3ccccc3)ccc2Sc2ccc(C)cc21 (stereo unspecified)	0	4.47µM	0	0	0	0
O=S1(=O)CCN(C2CCCCC2)c2c(F)nc(F)c(Cl)c21	-	-	0	-	-	-
Cc1ccc(S(=O)(=O)Oc2ccccc2)cc1	0	?	?	0	0	0
Cc1ccc(S(=O)(=O)Nc2nc(CN3CCOCC3)nc3sc(C(=O)O)c(C)c23)cc1	0	0	?	0	0	18µM
CN(C)c1ccc(C=c2c3cc([N+](=O)[O-])ccc3n3c2cc(-c2ccccc2)[n+]3C)cc1	0	?	7.94µM	0	0	0
OCCOCCn1c(-c2ccccc2)nc(=S)c2c1CCCC2	0	0	40µM	0	?	0
COCCn1cnc2c1c(=O)n(CC(=O)Nc1ccc(F)c(F)c1)c(=O)n2CC(C)C	-	-	0	-	-	-
CC[n+]1c(/C=C/c2ccc(OC(C)=O)c(OC)c2)ccc2ccccc21	0	?	?	0	0	0
CN1CCN(c2ncc3c(n2)CCN(Cc2ccc(Br)s2)C3)CC1	0	3.2µM	0	-	0	0
CN(C)c1ccc(C=c2c3ccccc3n3c2cc(-c2ccccc2)[n+]3C)cc1	0	?	39.8µM	0	0	0
CCN(CC)C(=O)CC(c1cc(OC)c(OC)c(OC)c1)c1c(OC)cc(OC)c2ccc(=O)oc12 (stereo unspecified)	0	0	0	0	0	0
C/C(=N\NC(=S)NCc1ccccc1)c1ccccc1F	0	?	35.5µM	0	0	0
Cc1ccc(C(=O)C(C#N)C(=O)Nc2ccccc2C)cc1C (stereo unspecified)	-	-	0	-	-	-
Cc1ccc(-c2cc(C(=O)NC(C)C)c3ccccc3n2)c(C)c1	-	-	0	-	-	-
CC(=O)c1c(O)c(C)c(O)c2c1OC1=CC(=O)C(C(C)=O)C(=O)C12C (stereo unspecified)	0	-	-	-	-	-
COC(=O)c1ccc(NCc2c(O)ccc(O)c2Br)cc1Cl	0	0	0.89µM	0	0	?
Cc1ccc(CNC(=O)C2CCN(c3nc4c(C)cc(C)cc4s3)CC2)cc1	-	-	0	-	-	-
